HP1b chromo inh – HTS for Inhibitors of HP1-beta Chromodomain Interactions with Methylated Histone Tails. AlphaScreen HP1-beta / biotin-H3K9me3 peptide binding. Potency, µM (series often up to 114 µM), for inactives: at the top dose activity change, negative = inhibition, most hits filed as inhibitors. 390,000 tested, 0.56% active. AID 540317, 2011; note: potency is the fitted concentration of half-maximal effect; nearly all actives have a fitted effect of over 70% in size
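AlphaScreen: HP1-beta (50 nM) preformed 30 min with biotin-H3(1-18)K9me3 peptide (50 nM) in PBS pH 7.4, 0.01% Tween-20. Compound added for 30 min at RT, then streptavidin donor/nickel chelate acceptor beads (10 ug/mL) for 30 min.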
PLK1 PBD block – qHTS for Inhibitors of PLK1-PDB (polo-like kinase 1 - polo-box domain): Primary Screen | 360,000 tested, 2.8% active | Potency, µM, for the others: max response, negative = inhibition, hits mostly inhibitors | Plk1 PBD binding of FITC phosphopeptide, fluorescence polarization | AID 720504, 2013; note: potency is the fitted concentration of half-maximal effect; series mostly up to about 57 µM; % is set by controls: 0 for no effect and ±100 for the full control effect; nearly all actives have a fitted effect of over 65% in size
JMJD2A Tudor inh – qHTS Assay for Inhibitors of JMJD2A-Tudor Domain | Lysine-specific demethylase 4A (Homo sapiens), O75164 | AlphaScreen JMJD2A-Tudor / H3K4me3 peptide binding | Potency, µM (series often up to 114 µM), inactives show top-dose activity change, negative = inhibition, most hits filed as inhibitors | 390,000 tested, 4.4% active | AID 504339, 2011; note: potency is the fitted concentration of half-maximal effect; % is set by controls: 0 for no effect and ±100 for the full control effect; nearly all actives have a fitted effect of over 50% in size
Target sequence (O75164 whole entry, looked up, the tested form may be a part): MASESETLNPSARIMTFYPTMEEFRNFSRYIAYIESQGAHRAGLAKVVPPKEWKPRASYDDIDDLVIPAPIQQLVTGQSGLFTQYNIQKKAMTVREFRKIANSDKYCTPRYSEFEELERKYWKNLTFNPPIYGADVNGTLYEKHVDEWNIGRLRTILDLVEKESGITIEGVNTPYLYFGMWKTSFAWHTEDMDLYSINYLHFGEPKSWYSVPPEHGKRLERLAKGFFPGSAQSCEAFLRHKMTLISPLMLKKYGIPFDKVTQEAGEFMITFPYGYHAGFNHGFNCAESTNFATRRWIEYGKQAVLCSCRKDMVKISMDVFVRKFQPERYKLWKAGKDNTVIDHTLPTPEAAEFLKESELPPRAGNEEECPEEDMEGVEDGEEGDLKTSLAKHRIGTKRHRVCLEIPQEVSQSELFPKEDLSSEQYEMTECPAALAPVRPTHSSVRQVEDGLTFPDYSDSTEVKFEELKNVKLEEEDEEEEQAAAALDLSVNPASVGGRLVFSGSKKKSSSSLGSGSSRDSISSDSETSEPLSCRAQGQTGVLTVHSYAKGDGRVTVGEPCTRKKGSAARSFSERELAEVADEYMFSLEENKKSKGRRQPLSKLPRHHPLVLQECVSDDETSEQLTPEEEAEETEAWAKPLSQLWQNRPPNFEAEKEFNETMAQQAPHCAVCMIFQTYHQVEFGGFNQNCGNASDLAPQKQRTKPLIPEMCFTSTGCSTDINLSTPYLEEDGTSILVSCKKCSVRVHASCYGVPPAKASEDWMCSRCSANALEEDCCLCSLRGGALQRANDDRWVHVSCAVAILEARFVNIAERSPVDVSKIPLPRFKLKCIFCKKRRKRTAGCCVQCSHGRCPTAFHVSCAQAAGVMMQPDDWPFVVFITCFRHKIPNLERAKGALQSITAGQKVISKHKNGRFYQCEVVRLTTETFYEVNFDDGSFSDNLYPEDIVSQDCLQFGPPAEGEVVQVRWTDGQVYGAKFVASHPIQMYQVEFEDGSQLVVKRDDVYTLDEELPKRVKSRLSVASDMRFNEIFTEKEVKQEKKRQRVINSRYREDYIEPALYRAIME
PI5P4K alpha inh – qHTS for Inhibitors of phosphatidylinositol 5-phosphate 4-kinase (PI5P4K) | Phosphatidylinositol 5-phosphate 4-kinase type-2 alpha (Homo sapiens), P48426 | PI5P4Kalpha enzyme, ADP-Glo luminescence, 60 min; active compounds read low | max response, % | 330,000 tested, 1.2% active | AID 652105, 2013; active = max response of -50% or lower; inconclusive = between -30% and -50%; inactive = -30% or higher; note: value at the top dose of about 77 µM; % is set by controls: 0 for no effect and ±100 for the full control effect
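Enzyme plus substrate dispensed, test compounds pinned in, then ATP (5 microM final) added. After 60 min at RT, ADP-Glo reagent 1 for 45 min and reagent 2 for 30 min preceded luminescence imaging.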
BAZ2B inh – qHTS Assay for Inhibitors of BAZ2B; AlphaScreen BAZ2B-H3K14Ac peptide displacement; Potency, µM (titrated, usually from 114 µM), inactives show at the top dose activity change, negative = inhibition, actives largely listed as inhibitors; 360,000 tested, 4.4% active; note: potency is the fitted concentration of half-maximal effect; % is set by controls: 0 for no effect and ±100 for the full control effect; nearly all actives have a fitted effect of over 60% in size
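AlphaScreen luminescence quantifies BAZ2B engagement of H3K14Ac peptide; the protein and biotinylated peptide are both at 50 nM final, buffer PBS pH 7.4 with 0.01% Tween-20, all steps at room temperature.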
G9a inh – qHTS Assay for Inhibitors of Histone Lysine Methyltransferase G9a; AID 504332, 2011; Histone-lysine N-methyltransferase EHMT2 (Homo sapiens), Q96KQ7; 350,000 tested, 8.8% active; G9a H3K9 monomethylation, AlphaScreen, 2 h; Potency, µM (highest dose often 102 µM), inactives show at the top dose activity, negative = inhibition, most hits filed as inhibitors; note: potency is the fitted concentration of half-maximal effect; % is set by controls: 0 for no effect and ±100 for the full control effect; nearly all actives have a fitted effect of over 75% in size
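Methyltransferase reactions run at room temperature for 2 h (20 nM enzyme, 500 nM biotin-H3K9 peptide, 20 uM SAM) after a 15 min compound preincubation; product detected by AlphaScreen beads and anti-H3K9me1 antibody.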
The depositor's hits bear a star; [ ] = remark or other dose. Rows were chosen to be rich in hits. Some 12% of all compounds tested hit in one or more screens of this group. Unless noted, calls come from the whole dose curve; as a rule, active = well fitted curve in the direction sought with a large enough effect; inconclusive = small, poorly fitted or top-dose-only effect, or another doubt; inactive = no such curve, though single readings can be large; an effect the other way counts as inactive or inconclusive.

How did CN1/C(=C\C=N\O)C(C)(C)c2ccccc21 do in these assays?
HP1b chromo inh: 29.1%; PLK1 PBD block: -7.7%; JMJD2A Tudor inh: -6.2%; PI5P4K alpha inh: 5.1; BAZ2B inh: -15.2%; G9a inh: -1.1%

How did CC1CCCCC12NC(=O)N(CC(=O)N1CCN(S(=O)(=O)c3ccc(Cl)s3)CC1)C2=O (stereo unspecified) do in these assays?
PLK1 PBD block: -1.6%; PI5P4K alpha inh: -20.6

What do the screens show for `COC(=O)CCSc1cc(NCCCOC(C)=O)c([N+](=O)[O-])c2nonc12`?
HP1b chromo inh: 8.1%[57 µM]; JMJD2A Tudor inh: 0.8%[57.1 µM]

What do the screens show for `CCOC(=O)c1ccc(N2CC3=C(C2=O)C(c2ccc(OC)cc2)NC(=O)N3C)cc1` (stereo unspecified)?
HP1b chromo inh: 48.3%; JMJD2A Tudor inh: 4.6%; BAZ2B inh: -4.4%; G9a inh: 5.2%[59 µM]

How did COc1ccccc1NS(=O)(=O)c1cc(NC(=O)c2sccc2C)ccc1N1CCCC1 do in these assays?
HP1b chromo inh: inconclusive; PLK1 PBD block: 6.7µM*; JMJD2A Tudor inh: -17.5%; PI5P4K alpha inh: inconclusive; BAZ2B inh: -30.5%; G9a inh: 3.55µM*

How did O=C(NCc1cccc(CNC(=O)c2ccco2)c1)c1ccco1 do in these assays?
HP1b chromo inh: 22.5%; PLK1 PBD block: -1.4%; JMJD2A Tudor inh: -10.9%; BAZ2B inh: 0.3%; G9a inh: -17.2%[59 µM]

Results for CCC(CC)C(=O)Nc1cccc(/C(C)=N/NC(=O)c2c(Br)cnn2C)c1 ?
HP1b chromo inh: 53.3%; PLK1 PBD block: -2.2%; JMJD2A Tudor inh: 6.6%; PI5P4K alpha inh: 9.9; BAZ2B inh: -1.4%; G9a inh: -3.1%

How did CN(CCc1ccccc1)C(C(=O)Nc1ccc2c(c1)OCCO2)c1ccnc2ccccc12 (stereo unspecified) do in these assays?
PLK1 PBD block: -3.3%; PI5P4K alpha inh: -0.5

How did Cc1ccc(OCC(=O)Nc2cccc(O)c2)cc1C do in these assays?
HP1b chromo inh: 42.9%; PLK1 PBD block: -6.1%; JMJD2A Tudor inh: -24.3%; PI5P4K alpha inh: -4.8; BAZ2B inh: 63.3%; G9a inh: -6.9%[2.33 µM]

How did O=S(=O)(c1ccccc1)c1cc(O)ccc1O do in these assays?
HP1b chromo inh: -26.0%; PLK1 PBD block: -3.0%; JMJD2A Tudor inh: -8.0%; PI5P4K alpha inh: 11.5; BAZ2B inh: -10.0%; G9a inh: 50.1µM*

What do the screens show for `CC(Sc1nnc(COc2ccc([N+](=O)[O-])cc2)n1C)C(=O)O` (stereo unspecified)?
HP1b chromo inh: 4.9%; PLK1 PBD block: -15.5%; JMJD2A Tudor inh: -10.3%; PI5P4K alpha inh: -6.4; BAZ2B inh: -2.6%; G9a inh: 2.1%

How did O=C(CSc1nc2ccccc2[nH]1)c1ccc(Cl)s1 do in these assays?
HP1b chromo inh: 2.2%; PLK1 PBD block: -14.2%; JMJD2A Tudor inh: -18.5%; PI5P4K alpha inh: -25.6; BAZ2B inh: -2.8%; G9a inh: inconclusive

Results for Cc1ccc(-n2cc(C(C)(C)C)[nH]c2=S)cc1 ?
HP1b chromo inh: inconclusive; PLK1 PBD block: -15.7%; JMJD2A Tudor inh: 44.7µM*; PI5P4K alpha inh: -10.0; BAZ2B inh: inconclusive; G9a inh: -12.3%[2.33 µM]

Results for CC(=O)c1cccc(-c2ccnc3c2CC(C(=O)Nc2cccc(OC(F)(F)F)c2)O3)c1 (stereo unspecified) ?
PLK1 PBD block: -2.6%; PI5P4K alpha inh: 4.3

What do the screens show for `O=C1Cc2cc(CCN3CCN(c4nsc5ccccc45)CC3)c(Cl)cc2N1`?
BAZ2B inh: inconclusive; G9a inh: 10.6µM*

Results for O=C(/C=C/c1ccccc1)Nc1sc2c(c1C(=O)O)CCC2 ?
HP1b chromo inh: 15.9%; PLK1 PBD block: -15.3%; JMJD2A Tudor inh: -18.2%; PI5P4K alpha inh: inconclusive; BAZ2B inh: -32.3%; G9a inh: 50.1µM*

Results for COc1cc(/C=N/n2c(-c3cc(C)[nH]n3)n[nH]c2=S)ccc1O ?
HP1b chromo inh: 46.7%; PLK1 PBD block: -5.6%; JMJD2A Tudor inh: inconclusive; PI5P4K alpha inh: -9.4; BAZ2B inh: -26.8%; G9a inh: 3.98µM*

What do the screens show for `CCOC(=O)C1=C(C)N=C2c3ccccc3C(=O)C2C1c1ccc(Cl)cc1` (stereo unspecified)?
HP1b chromo inh: inconclusive; PLK1 PBD block: -7.7%; JMJD2A Tudor inh: 39.8µM*; BAZ2B inh: 12.6µM*; G9a inh: 39.8µM*

How did Fc1ccccc1C1c2[nH]c3ccccc3c2CCN1CCCn1cccn1 (stereo unspecified) do in these assays?
HP1b chromo inh: 5.5%; PLK1 PBD block: -9.4%; JMJD2A Tudor inh: inconclusive; PI5P4K alpha inh: 1.1; BAZ2B inh: -37.9%; G9a inh: 39.8µM*

How did Cc1ccc(CC(=O)Nc2c(C(=O)N3CCN(c4ccccc4F)CC3)oc3ccccc23)cc1 do in these assays?
HP1b chromo inh: 19.9%; JMJD2A Tudor inh: -29.5%; BAZ2B inh: -30.4%; G9a inh: -50.0%[59 µM]

How did Nc1ccc2c(c1)C(=O)N(CCCCCC(=O)O)C2 do in these assays?
HP1b chromo inh: 29.7%; PLK1 PBD block: -8.4%; JMJD2A Tudor inh: -12.3%; PI5P4K alpha inh: -0.1; BAZ2B inh: -4.1%; G9a inh: 20.9%[59 µM]

What do the screens show for `O=C(CCN1C(=O)/C(=C/c2ccco2)SC1=S)Nc1ccc(O)cc1C(=O)O`?
HP1b chromo inh: 17.8µM*; PLK1 PBD block: 0.0%; JMJD2A Tudor inh: 28.2µM*; PI5P4K alpha inh: -62.8*; BAZ2B inh: 50.1µM*; G9a inh: 28.2µM*

Results for Cc1ccc(C2C3=C(CC(C)(C)CC3=O)Nc3[nH]c(=S)[nH]c(=O)c32)cc1 (stereo unspecified) ?
HP1b chromo inh: 28.7%; PLK1 PBD block: -21.8%; JMJD2A Tudor inh: 89.1µM*; PI5P4K alpha inh: -25.4; BAZ2B inh: inconclusive; G9a inh: inconclusive

What do the screens show for `CS(=O)(=O)N1CCN(c2ccccc2NC(=O)c2ccc([N+](=O)[O-])o2)CC1`?
HP1b chromo inh: inconclusive; PLK1 PBD block: 3.36µM*; JMJD2A Tudor inh: 3.16µM*; PI5P4K alpha inh: inconclusive; BAZ2B inh: -9.3%; G9a inh: -2.7%

How did CCN(CC)c1ccc(/C=N/N2CCN(Cc3ccccc3Cl)CC2)cc1 do in these assays?
HP1b chromo inh: inconclusive; PLK1 PBD block: -18.2%; JMJD2A Tudor inh: 17.8µM*; PI5P4K alpha inh: 15.6; BAZ2B inh: 7.08µM*; G9a inh: 8.91µM*

Results for CC(C)C(=O)c1cc2c(cc1NC(=O)Nc1cccc3ccccc13)OCCO2 ?
BAZ2B inh: 11.6%; G9a inh: 4.7%[59 µM]

Results for COc1cc2[nH]c(=S)nc(NCCCOC(C)C)c2cc1OC ?
HP1b chromo inh: 23.5%; PLK1 PBD block: -10.5%; JMJD2A Tudor inh: inconclusive; PI5P4K alpha inh: 0.8; BAZ2B inh: 50.1µM*; G9a inh: 44.7µM*

From PubChem BioAssay
